Among all 5,500 compounds or so, about 2,000 (36%) were called active. Another 18% or so got no clear call; they are omitted. Cut-off read from the data, not from the text of the source: active = normalized growth mostly below about 0.91 (no sharp cut-off); inconclusive = no clear call, values can overlap the other calls; inactive = mostly above about 0.92. The list shows a part of the results.
Experiment: chemical genetic growth profiling, strain panel (AID 1159580);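 note: tested at 20 µM; growth read once vehicle control cultures reached saturation at 30 °C; 1 = growth at the plate median or of vehicle wells; lower values mean less growth of the strain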
Details: S. cerevisiae deletion strains, growth OD
[1] = locus YAR019C, strain CDC15, stronger effect = lower value
[2] = locus YBL105C, strain PKC1, stronger effect = lower value
[3] = locus YBR135W, strain CKS1, stronger effect = lower value
[4] = locus YBR136W, strain MEC1, stronger effect = lower value
[5] = locus YBR160W, strain CDC28, stronger effect = lower value
[6] = locus YDL017W, strain CDC7, stronger effect = lower value
[7] = locus YDL028C, strain MPS1, stronger effect = lower value
[8] = locus YDL101C, strain DUN1, stronger effect = lower value
[9] = locus YDL108W, strain KIN28, stronger effect = lower value
[10] = locus YDL132W, strain cdc53, stronger effect = lower value
[11] = locus YDL214C, strain PRR2, stronger effect = lower value
[12] = locus YDR052C, strain DBF4, stronger effect = lower value
[13] = locus YDR054C, strain cdc34, stronger effect = lower value
[14] = locus YDR226W, strain ADK1, stronger effect = lower value
[15] = locus YDR477W, strain SNF1, stronger effect = lower value
[16] = locus YER123W, strain YCK3, stronger effect = lower value
[17] = locus YER133W, strain GLC7, stronger effect = lower value
[18] = locus YFL009W, strain cdc4, stronger effect = lower value
[19] = locus YFL029C, strain CAK1, stronger effect = lower value
[20] = locus YFR003C, strain YPI1, stronger effect = lower value
[21] = locus YFR019W, strain FAB1, stronger effect = lower value
[22] = locus YFR028C, strain CDC14, stronger effect = lower value
[23] = locus YGR040W, strain KSS1, stronger effect = lower value
[24] = locus YGR052W, strain FMP48, stronger effect = lower value
[25] = locus YGR092W, strain DBF2, stronger effect = lower value
[26] = locus YHR030C, strain SLT2, stronger effect = lower value
[27] = locus YHR079C, strain IRE1, stronger effect = lower value
[28] = locus YHR082C, strain KSP1, stronger effect = lower value
[29] = locus YHR205W, strain SCH9, stronger effect = lower value
[30] = locus YIL147C, strain SLN1, stronger effect = lower value
[31] = locus YJL095W, strain BCK1, stronger effect = lower value
[32] = locus YJL128C, strain PBS2, stronger effect = lower value
[33] = locus YJL157C, strain FAR1, stronger effect = lower value
[34] = locus YJR016C, strain ILV3, stronger effect = lower value
[35] = locus YJR066W, strain TOR1 (second series), stronger effect = lower value
[36] = locus YJR066W, strain TOR1, stronger effect = lower value
[37] = locus YKL048C, strain ELM1, stronger effect = lower value
[38] = locus YKL067W, strain YNK1, stronger effect = lower value
[39] = locus YKL101W, strain HSL1, stronger effect = lower value
[40] = locus YKL193C, strain SDS22, stronger effect = lower value
[41] = locus YKL203C, strain TOR2, stronger effect = lower value
[42] = locus YLR113W, strain HOG1, stronger effect = lower value
[43] = locus YLR133W, strain CKI1, stronger effect = lower value
[44] = locus YLR403W, strain SFP1, stronger effect = lower value
[45] = locus YML070W, strain DAK1, stronger effect = lower value
[46] = locus YMR001C, strain CDC5, stronger effect = lower value
[47] = locus YMR205C, strain PFK2 (second series), stronger effect = lower value
[48] = locus YMR277W, strain FCP1, stronger effect = lower value
[49] = locus YNL006W, strain LST8, stronger effect = lower value
[50] = locus YNL020C, strain ARK1, stronger effect = lower value
[51] = locus YNL161W, strain CBK1, stronger effect = lower value
[52] = locus YNL183C, strain NPR1, stronger effect = lower value
[53] = locus YNL207W, strain RIO2, stronger effect = lower value
[54] = locus YNL222W, strain SSU72, stronger effect = lower value
[55] = locus YNL307C, strain MCK1 (second series), stronger effect = lower value
[56] = locus YOL078W, strain AVO1, stronger effect = lower value
[57] = locus YOL136C, strain PFK27, stronger effect = lower value
[58] = locus YOR061W, strain CKA2, stronger effect = lower value
[59] = locus YOR119C, strain RIO1, stronger effect = lower value
[60] = locus YOR231W, strain MKK1, stronger effect = lower value
[61] = locus YOR329C, strain SCD5, stronger effect = lower value
[62] = locus YPL031C, strain PHO85, stronger effect = lower value
[63] = locus YPL153C, strain RAD53, stronger effect = lower value
[64] = locus YPL204W, strain HRR25, stronger effect = lower value
[65] = locus YPL209C, strain IPL1, stronger effect = lower value
[66] = locus YPL256C, strain CLN2, stronger effect = lower value
[67] = locus YPR025C, strain CCL1, stronger effect = lower value
[68] = locus YPR106W, strain ISR1, stronger effect = lower value
[69] = locus YPR111W, strain DBF20, stronger effect = lower value
[70] = strain NNK1, stronger effect = lower value
[71] = strain TSCII, stronger effect = lower value

Measured: normalized growth

CC(=O)ON=C1c2cc([N+](=O)[O-])ccc2-c2ccc([N+](=O)[O-])cc21
active: [25] 0.426 | [26] 0.788 | [42] 0.789
inactive: [1] 0.948 | [2] 0.942 | [3] 0.949 | [4] 0.939 | [5] 0.955 | [6] 0.954 | [7] 0.933 | [8] 0.963 | [9] 0.937 | [10] 0.971 | [11] 0.85 | [12] 0.953 | [13] 0.942 | [14] 0.983 | [15] 0.729 | [16] 0.793 | [17] 0.867 | [18] 0.966 | [19] 0.948 | [20] 0.935 | [21] 0.933 | [22] 0.963 | [23] 0.702 | [24] 0.793 | [27] 0.825 | [28] 0.796 | [29] 0.858 | [30] 0.93 | [31] 0.778 | [32] 0.917 | [33] 0.835 | [34] 0.939 | [35] 0.682 | [36] 0.76 | [37] 0.892 | [38] 0.864 | [39] 0.761 | [40] 0.945 | [41] 0.843 | [43] 0.879 | [44] 0.776 | [45] 0.852 | [46] 0.942 | [47] 0.865 | [48] 0.936 | [49] 0.953 | [50] 0.836 | [51] 0.952 | [52] 0.745 | [53] 0.93 | [54] 0.939 | [55] 0.691 | [56] 0.95 | [57] 0.866 | [58] 0.751 | [59] 0.817 | [60] 0.848 | [61] 0.942 | [62] 0.701 | [63] 0.724 | [64] 0.749 | [65] 0.948 | [66] 0.891 | [67] 0.947 | [68] 0.964 | [69] 0.957 | [70] 0.944 | [71] 0.943

CCCCN(C)C(=O)c1cc([N+](=O)[O-])cc2c1-c1ccc([N+](=O)[O-])cc1C2=C(C#N)C#N
inactive: [1] 0.984 | [2] 0.988 | [3] 0.985 | [4] 0.977 | [5] 0.979 | [6] 0.985 | [7] 0.976 | [8] 0.98 | [9] 0.974 | [10] 0.969 | [11] 0.983 | [12] 0.975 | [13] 0.98 | [14] 0.994 | [15] 0.972 | [16] 0.942 | [17] 0.984 | [18] 0.983 | [19] 0.98 | [20] 0.984 | [21] 0.961 | [22] 0.98 | [23] 0.978 | [24] 0.953 | [25] 0.944 | [26] 0.968 | [27] 0.957 | [28] 1.04 | [29] 0.976 | [30] 0.982 | [31] 0.868 | [32] 0.959 | [33] 0.988 | [34] 0.973 | [35] 0.971 | [36] 0.973 | [37] 0.98 | [38] 0.971 | [39] 0.951 | [40] 0.977 | [41] 1.01 | [42] 0.871 | [43] 0.99 | [44] 0.966 | [45] 0.94 | [46] 0.977 | [47] 0.985 | [48] 0.976 | [49] 0.983 | [50] 0.985 | [51] 0.983 | [52] 0.968 | [53] 0.979 | [54] 0.978 | [55] 0.907 | [56] 0.968 | [57] 0.941 | [58] 0.971 | [59] 1.03 | [60] 0.876 | [61] 0.99 | [62] 0.967 | [63] 0.986 | [64] 0.958 | [65] 0.986 | [66] 0.968 | [67] 0.982 | [68] 0.985 | [69] 0.993 | [70] 0.994 | [71] 0.98

From PubChem BioAssay AID1159580 (chemical genetic matrix, 2015)
